PABP polyA inh: blocks human PABP binding to poly(A) RNA; P11940; fluorescence polarization; calls only at 35 µM; 1% of 290,000 active; AID 2014;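 further: calls also rest on retests at 20 µM and on dose response follow-up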
eIF4E-4G inh: inhibitors of eIF4E and eIF4G interaction in translation initiation; P63073+Q04637; AID 782; 0.37% of 220,000 active; inhibition, % at 21.7 µM; TR-FRET eIF4E-eIF4GI(517-606) binding, 2 h;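 active means inhibition above about 30%, limit read from the data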;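 further: 0% = full FRET control wells and 100% = background wells lacking eIF4GI fragment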
eIF4H FP inh: inhibitors of RNA binding by human eIF4H; inhibition, % at 35 µM; 0.94% of 290,000 active; AID 2012; Q15056; eIF4H fluorescence polarization binding assay;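 further: calls also rest on retests at 20 µM and on dose response follow-up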
EBV gp42 inh: blocks Epstein-Barr virus glycoprotein 42 binding; Q1HVG2; Fluorescence polarization binding assay, mP read-out; inhibition, % (tested at 21.74 µM); 0.42% of 220,000 active; in the data active means inhibition above about 50%
Target sequence (Q1HVG2 whole entry, looked up): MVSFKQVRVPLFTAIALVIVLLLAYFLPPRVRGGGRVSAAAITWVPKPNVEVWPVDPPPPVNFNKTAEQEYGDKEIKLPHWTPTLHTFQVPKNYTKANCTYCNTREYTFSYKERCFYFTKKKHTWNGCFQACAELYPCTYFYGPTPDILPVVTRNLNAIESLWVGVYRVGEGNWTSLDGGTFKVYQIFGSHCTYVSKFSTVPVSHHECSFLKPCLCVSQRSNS
PABP1 MLLE inh: inhibitors of microRNA-mediated deadenylation, human PABP1 MLLE binding. P11940. GST-MLLE / FITC-PAM2 fluorescence polarization. inhibition, % at 20 µM. 0.36% of 360,000 active; in the data active means inhibition above about 35%, passing the limit was not always enough;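 further: plate controls were DMSO wells with GST-MLLE for no effect and wells lacking GST-MLLE protein for full effect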
The depositor's hits bear a star; i = inactive; ? = inconclusive; . = not tested or not shown; + = active, no number; [ ] = dose if it differs, or a comment. In the library only some 1.7% were active in any assay of this set; here they are far more common. Unless noted, how the calls were made is not given here.

SMILES	PABP polyA inh	eIF4E-4G inh	eIF4H FP inh	EBV gp42 inh	PABP1 MLLE inh
CC(C)=CCc1cc([C@@H]2CC(=O)c3ccc(O)c(CC=C(C)C)c3O2)ccc1O	.	.	.	.	-7
CC1CN(Cc2ccccc2)c2nc3c(c(=O)n(CC(N)=O)c(=O)n3C)n2C1 (configuration not stated)	i	.	1	.	-4
Cc1cc2cc(C(c3nnnn3Cc3ccco3)N3CCCCC3)c(=O)[nH]c2cc1C (configuration not stated)	+	-3	57*	-23	-21
Cc1occc1C(=O)NCc1ccco1	+	-1	58*	-6	-4
S=C(Nc1ccc(Cl)cc1)c1sc(N2CCCCC2)nc1N1CCOCC1	+	-42	79*	9	28
COc1ccc(NC(C)=O)cc1S(=O)(=O)NC(C)c1ccc(-n2ccnc2)cc1 (configuration not stated)	.	.	.	.	9
CC1(N2CCOCC2)C(=O)c2ccccc2C1=O	i	3	0	8	14
Cc1ccccc1S(=O)(=O)N(C)C[C@H]1OCc2cn(nn2)CCCC(=O)N([C@H](C)CO)C[C@@H]1C	.	.	.	.	16
CC(=O)Nc1cccc(C2=CC(c3ccco3)n3ncnc3N2)c1 (configuration not stated)	i	1	?	130*	.
CC(=O)c1cccc(S(=O)(=O)N2CCN(CCOc3ccccc3)CC2)c1	.	.	.	.	44*
COc1ccc2[nH]c3c(C)c4ccncc4c(C)c3c2c1	i	33*	29	4	-13
N=C1CCCN1c1ccccc1O	i	0	3	-17	-9
NS(=O)(=O)c1ccc(-c2ccc(/C=N/Nc3ccc(C(=O)O)cc3)o2)cc1	i	0	56*	-24	-40
COC(=O)\C(C(C)=O)=C(/C=C/C=C/C=C/N(C)C)N(C)C	+	7	90*	-101	3
Oc1ccccc1N=Cc1ccc[nH]1	+	-8	49*	-32	17
O=C1CS/C(=N\N=C\c2ccco2)N1c1ccccc1	+	10	85*	7	-24
CN(CCc1ccccc1)C(=O)CC1C(=O)NCCN1Cc1ccccn1 (configuration not stated)	.	.	.	.	22
COC(=O)c1[nH]c2ccccc2c1NC(=O)/C=C/c1ccc2c(c1)OCO2	+	1	-12	-25	10
N#C/C(=C\c1ccc(-c2ccc(C(=O)O)cc2)o1)C(=O)Nc1ccc(F)cc1	+	.	87*	.	-82
Cc1ccc(S(=O)(=O)/C(C#N)=C/c2c(N3CC(C)OC(C)C3)nc3c(C)cccn3c2=O)cc1 (configuration not stated)	+	-21	46*	-15	1
CCCCN1Cc2c(nc3cc(-c4ccco4)[nH]n3c2=O)C1=O	+	2	88*	-2	3
O=C(NC1CCCC1)c1ccc2nc[nH]c2c1	i	1	1	-10	1
O=C(N=Nc1c(O)[nH]c2ccccc12)c1ccc2c(c1)OCO2	+	-1	8.5*	-4	-2
COC(=O)c1ccccc1NC(=O)c1ccnn1C	i	0	-11	-9	-11
O=C(O)c1cc(-c2ccc(/C=c3\sc4nc5ccc(Br)cc5n4c3=O)o2)ccc1Cl	+	.	55*	.	.
SMILES	PABP polyA inh	eIF4E-4G inh	eIF4H FP inh	EBV gp42 inh	PABP1 MLLE inh
CCc1ccc2[nH]c(C(=O)Nc3ccc(Br)c(C)n3)cc2c1	i	.	2	.	-9
Cc1ccc(S(=O)(=O)CCC(=O)NC2CCCCC2)cc1	.	.	.	.	-53
CCN1C(=O)/C(=C\N(C)C)c2ccccc21	i	-1	4	9	7
CCCCCC(=O)N1C[C@@H](n2cc(-c3ccc(F)cc3)nn2)[C@H](O)C[C@@H]1c1ccc(Cl)cc1	.	.	.	.	0
CN(C)S(=O)(=O)c1cccc(NC(=S)N/N=C/c2ccc(O)c(O)c2O)c1	+	42*	57*	-6	17
N#C/C(=C\c1ccc(Cl)cc1)c1nc2ccccc2o1	+	0	81*	-8	11
CN(C)CCNC(=O)c1cccc(-c2cnc3c(NC=O)cc(-c4cccs4)cn23)c1	.	.	.	.	-26
O=C(CCCSc1nc2ccccc2c(=O)[nH]1)c1ccc(F)cc1	i	1	84*	-14	-13
Cn1ccsc1=NC(=O)c1ccc([N+](=O)[O-])o1	+	.	80*	.	-4
CCCc1cc(=O)[nH]c(SCC(=O)NCCN2C(=O)CSC2=O)n1	.	.	.	.	2
CC(O)Cn1ccccc1=N (configuration not stated)	+	.	83*	-5	1
COc1cc(N=Nc2c(O)c3ccccc3[nH]c2=O)c(OC)cc1N=Nc1ccccc1	i	-1	13	-2	-5
COc1ccccc1-n1cc(-c2ccc(C)cc2)[nH]c1=S	i	.	-1	.	19
COc1ccc(/C(N)=N/OC(=O)c2ccc3ccccc3c2)cc1OC	.	.	.	.	-10
COc1cc(-c2[nH]ncc2CN2CCN(Cc3cccs3)CC2)cc(OC)c1OC	i	90*	3	0	1
O=C(O)c1ccc(-c2ccc(/C=N/Nc3ccc([N+](=O)[O-])cc3)o2)cc1	i	9	45	-38	-140
O=C(N/N=C/c1ccc([N+](=O)[O-])o1)C(=O)Nc1ccc(C(=O)O)cc1	+	1	83*	-2	5
CC(C)(C)N=Cc1c(O)ccc2oc3c(c12)CCCC3	?	.	47	.	96
C/C(=N\NC(=O)Cc1c(C)[nH][nH]c1=O)c1ccc(Cl)c(Cl)c1	i	-3	-15	-11	-13
Cc1ccc(C(=O)NC(=S)Nc2ccc3[nH]c(=O)[nH]c3c2)c(C)c1	i	1	-3	-17	38*
COc1ccc(NC(=O)C2CCCNC2=O)cc1 (configuration not stated)	i	.	-11	.	6
O=C(N/N=C/C=C/c1ccco1)c1cccnc1	+	9	64*	5	27
NC(=O)C1CCN(C(=O)C2CC(=O)N(c3ccc(F)cc3)C2)CC1 (configuration not stated)	i	.	-2	.	-1
CC(C)C[C@H](NC(=O)/C=C/[C@H]1O[C@@H](n2ccc(=O)[nH]c2=O)[C@H](O)[C@@H]1O)C(=O)O	.	.	.	.	-6
O=c1nc2s/c(=C\c3ccco3)c(=O)n2nc1Cc1ccc(F)cc1	+	7	84*	-4	-15
COc1ccc(NC(=O)Nc2cccs2)cn1	i	.	35	.	18
